The target in this assay is furin, P09958. Nature of the assay: furin cleavage Z-score vs untreated control; higher = more cleavage, active = 3.5 or more, inactive = 1 or less, 8 variable residues between constant flanks. In short, it runs like this:
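The cleavage Z-score was derived for purified furin acting on 8-mer peptides held on magnetic beads and fused to a cDNA oligonucleotide. Digests lasted 7.5, 15 or 30 min at 1:10 enzyme:substrate in 50 mM HEPES pH 7.5 with CaCl2 and NaCl. Sequencing counts of released DNA, log-transformed against furin-free reactions, were lowess-adjusted and scaled by median absolute deviation.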

Results on 15 sequences are retold here after the supplement of paper PMC3545927.

Some of the results follow. The hit rate among all sequences tested is not known here.

Chain of furin, P09958 (P09958 whole entry, the tested form may be a part): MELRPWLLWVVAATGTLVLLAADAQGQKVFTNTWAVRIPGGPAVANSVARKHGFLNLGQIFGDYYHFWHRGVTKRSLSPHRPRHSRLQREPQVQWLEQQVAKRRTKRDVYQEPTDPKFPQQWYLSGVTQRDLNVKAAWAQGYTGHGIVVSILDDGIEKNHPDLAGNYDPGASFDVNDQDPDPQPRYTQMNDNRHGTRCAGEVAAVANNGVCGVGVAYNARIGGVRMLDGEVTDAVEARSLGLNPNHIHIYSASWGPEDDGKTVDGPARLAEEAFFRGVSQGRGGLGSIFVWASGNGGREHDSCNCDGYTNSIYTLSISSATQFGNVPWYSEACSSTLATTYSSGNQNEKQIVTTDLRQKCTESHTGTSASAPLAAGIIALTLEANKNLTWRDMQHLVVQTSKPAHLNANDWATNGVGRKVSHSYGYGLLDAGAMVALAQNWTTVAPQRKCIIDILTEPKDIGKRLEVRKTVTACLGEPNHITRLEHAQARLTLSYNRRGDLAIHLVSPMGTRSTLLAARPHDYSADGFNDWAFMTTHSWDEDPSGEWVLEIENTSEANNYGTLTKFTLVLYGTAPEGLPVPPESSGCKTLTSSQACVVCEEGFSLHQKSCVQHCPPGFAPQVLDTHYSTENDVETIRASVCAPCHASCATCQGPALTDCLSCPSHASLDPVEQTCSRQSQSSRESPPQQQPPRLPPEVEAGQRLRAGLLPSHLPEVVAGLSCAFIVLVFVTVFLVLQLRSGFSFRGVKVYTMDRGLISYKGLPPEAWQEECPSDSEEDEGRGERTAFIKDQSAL

Regarding CAGFTKVCGAAGNASASA [HC440], the “furin cleavage Z-score” value was 0.851 (inactive) (7.5 min), 0.701 (inactive) (15 min) and -1.33 (inactive) (30 min).
The corresponding values for CANSSIVYEAAGNASASA [HC265] are 0.639 (inactive), -1.3 (inactive) and -0.329 (inactive).
For CAEVVTSGWVAGNASASA [HC2216], in that order: 0.374 (inactive), -0.391 (inactive) and -0.0659 (inactive).
As to CARVARVRGGAGNASASA [FS-1938], the “furin cleavage Z-score” value runs as follows: (7.5 min) -0.221 (inactive); (15 min) -0.337 (inactive); (30 min) -1.51 (inactive).
Take CARQAEVIAPAGNASASA [HC1031]: the “furin cleavage Z-score” value is 0.765 (inactive) (7.5 min), 1.4 (15 min) and -0.146 (inactive) (30 min).
Consider CARVARHAAPAGNASASA [FS-2193], for which the “furin cleavage Z-score” value was 7.61 (active) (7.5 min), 8.49 (active) (15 min) and 8.42 (active) (30 min).
For CAPQARVAIKAGNASASA [HC1494], in that order: 0.98 (inactive), -0.346 (inactive) and 1.74.
Turning to CAGRGRERRWAGNASASA [FS-333], the “furin cleavage Z-score” value reads like this: (7.5 min) 6.35 (active); (15 min) 9.27 (active); (30 min) 8.33 (active).
As for CARVDRDVAPAGNASASA [FS-2616], the “furin cleavage Z-score” value (7.5 min) was 0.776 (inactive), the “furin cleavage Z-score” value (15 min) is -0.0435 (inactive) and the “furin cleavage Z-score” value (30 min) was 0.369 (inactive).
Regarding CAGRERMAREAGNASASA [FS-332], the “furin cleavage Z-score” value was 5.27 (active) (7.5 min), 6.35 (active) (15 min) and 5.57 (active) (30 min).
The corresponding values for CARVARVAREAGNASASA [FS-1799] are 7.74 (active), 5.71 (active) and 5.82 (active).
In the case of CAGREILLGPAGNASASA [HC664], the “furin cleavage Z-score” value (7.5 min) was -0.781 (inactive), the “furin cleavage Z-score” value (15 min) is -0.532 (inactive) and the “furin cleavage Z-score” value (30 min) was 0.339 (inactive).
For the sequence CAGTPCSGSWAGNASASA [HC1836], the “furin cleavage Z-score” value runs as follows: (7.5 min) -0.934 (inactive); (15 min) -0.454 (inactive); (30 min) -1.18 (inactive).
Consider CAGRGRGGGGAGNASASA [NG4], for which the “furin cleavage Z-score” value is 0.497 (inactive) (7.5 min), -0.137 (inactive) (15 min) and 0.673 (inactive) (30 min).
Take CADFERKAREAGNASASA [FS-222]: the “furin cleavage Z-score” value was 0.924 (inactive) (7.5 min), 0.123 (inactive) (15 min) and 0.387 (inactive) (30 min).
